Reference: PubChem BioAssay (Tox21)
Unmarked numbers belong to inactive results. A call without a number means that no potency is given here. The source made the active and inactive calls. The call rests on the fitted dose curve.

What follows are compounds tested against Acetylcholinesterase (Homo sapiens) (UniProt P22303) (assay: Acetylcholinesterase (AChE) small molecule antagonists: enzyme-based qHTS assay with human liver microsomes (AID 1347399; further: nearly all actives have a fitted effect of over 60% in size)). Conditions: Potency: qHTS inhibition; outcome: qHTS inhibition; series mostly up to 115 µM.
Chain of Acetylcholinesterase (Homo sapiens) (P22303 whole entry, looked up): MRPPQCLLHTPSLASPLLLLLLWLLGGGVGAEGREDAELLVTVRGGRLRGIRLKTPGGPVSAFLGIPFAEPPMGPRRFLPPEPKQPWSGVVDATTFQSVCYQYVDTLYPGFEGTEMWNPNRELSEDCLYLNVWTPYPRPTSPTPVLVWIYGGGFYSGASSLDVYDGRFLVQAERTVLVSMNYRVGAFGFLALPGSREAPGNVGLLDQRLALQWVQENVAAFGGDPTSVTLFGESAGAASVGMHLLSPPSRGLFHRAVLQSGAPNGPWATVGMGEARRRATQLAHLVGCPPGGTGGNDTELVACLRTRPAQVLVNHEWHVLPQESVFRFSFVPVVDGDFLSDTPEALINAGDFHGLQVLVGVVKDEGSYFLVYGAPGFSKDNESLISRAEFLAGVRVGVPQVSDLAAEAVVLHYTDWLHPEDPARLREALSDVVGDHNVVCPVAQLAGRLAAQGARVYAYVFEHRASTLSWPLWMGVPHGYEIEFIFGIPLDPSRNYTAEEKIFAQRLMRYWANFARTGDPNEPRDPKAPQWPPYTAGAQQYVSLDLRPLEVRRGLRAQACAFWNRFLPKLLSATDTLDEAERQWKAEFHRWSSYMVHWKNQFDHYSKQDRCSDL
Outline: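 Recombinant human AChE (50 mU/mL in the enzyme mix) and human liver microsomes (0.25 mg/mL final) were preincubated with compound and NADPH (0.25 mg/mL final) for 30 min at 37 C. Acetylthiocholine/DTNB was then added; thiocholine was read colorimetrically after 10 min at room temperature.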
For `Cc1cc(NS(=O)(=O)c2ccc(N)cc2)nc(C)n1`, the Potency was “inactive”. For `CCCC(CCC)(C(=O)OCC)C(=O)OCC`, the Potency was “inactive”. With `Cc1cc(=O)[nH]c(=O)[nH]1` the Potency was “inactive”. In the case of `CCCCCCCC/C=C\CCCCCCCC(=O)OC[C@@H](O)[C@H]1OC[C@H](O)[C@H]1O`, the Potency is reported as “inactive”. `O=C(O)[C@H](O)[C@@H](O)[C@H](O)[C@H](O)CO` was tested, and the Potency was “inactive”. `CCC(CO)CO` was tested, and the Potency was “inactive”. For `O=S(=O)(O)c1cccc2c(S(=O)(=O)O)cccc12`, the Potency was “inactive”. With `Cc1ccc(NC(=O)N(C)C)cc1NC(=O)N(C)C` the Potency was “inactive”. `C[C@]12CC[C@@H]3c4ccc(O)cc4CC[C@H]3[C@@H]1CC[C@@H]2O` was tested, and the Potency was “inactive”. With `Nc1ccc2cc(S(=O)(=O)O)ccc2c1` the Potency was “inactive”. `Cc1c(C(=O)O)cccc1[N+](=O)[O-]` was tested, and the Potency was “inactive”. `CCCCOC(=O)c1ccccc1C(=O)OCC(CC)CCCC` (stereo not given) was tested, and the Potency was “inactive”. For `Cc1cc(C)cc(O)c1`, the Potency was “inactive”. `CC1CC(C)C(=O)C1=O` (stereo not given) was tested, and the Potency was “inactive”. `CC(O)CNCC(C)O` (stereo not given) was tested, and the Potency was “inactive”. In the case of `Oc1ccc(/C=C/c2cc(O)cc(O)c2)cc1`, the Potency is reported as “inactive”. For `CN(C)c1ccncc1`, the Potency was “inactive”. In the case of `c1cc(N(CC2CO2)CC2CO2)ccc1OCC1CO1` (stereo not given), the Potency is reported as “inactive”. With `CC(=O)c1ccc(S(=O)(=O)NC(=O)NC2CCCCC2)cc1` the Potency was “inactive”. In the case of `C[Si](C)=O`, the activity change, negative = inhibition is reported as -0.0165% [at 10.5 µM]. With `Cc1ccc2c(c1)C(=O)OC2=O` the Potency was “inactive”. With `Cc1nc2ccccc2s1` the Potency was “inactive”. `CNc1c2c(nn1C)CCCC2` was tested, and the Potency was “inactive”. In the case of `COc1cc([C@H]2Oc3cc([C@H]4Oc5cc(O)cc(O)c5C(=O)[C@@H]4O)ccc3O[C@@H]2CO)ccc1O`, the Potency is reported as “inactive”. For `CCNc1cccc(C)c1`, the Potency was “inactive”. With `FC(F)(F)C(F)(F)C(F)(F)C(F)(F)C(F)(F)C(F)(F)C(F)(F)C(F)(F)C(F)(F)C(F)(F)F` the activity change, negative = inhibition was 1.12% [at 10.5 µM]. In the case of `O=C(OCC1CCC2OC2C1)C1CCC2OC2C1` (stereo not given), the Potency is reported as “inactive”. For `CC(C)(C(=O)c1cccnc1)c1cccnc1`, the Potency was “inactive”. `CC(=O)/C(C)=C/C1C(C)=CCCC1(C)C` (stereo not given) was tested, and the Potency was “inactive”. With `CCC(=O)OC(C)c1ccccc1` (stereo not given) the Potency was “inactive”. For `OC(CCl)CCl`, the Potency was “inactive”. For `C=CCS(=O)(=O)O`, the Potency was “inactive”. In the case of `CC1Cc2ccccc2N1NC(=O)c1ccc(Cl)c(S(N)(=O)=O)c1` (stereo not given), the Potency is reported as “inactive”. `CC1=NN(c2ccc(C(=O)O)cc2)C(=O)C1` was tested, and the Potency was “inactive”. `O=C(O)c1ccc(S(=O)(=O)N(Cl)Cl)cc1` was tested, and the Potency was “inactive”. With `S=C(S)NCCNC(=S)S` the Potency was “inactive”. For `FC(F)(F)c1ccccc1Cl`, the Potency was “inactive”. For `CC(c1cc2ccccc2s1)N(O)C(N)=O` (stereo not given), the Potency was “inactive”. With `CCCCCCCOC(C)=O` the Potency was “inactive”. With `CCC(C)(CCC(C)C)C(=O)[O][Sn]([CH3])([CH3])[O]C(=O)C(C)(CC)CCC(C)C` (stereo not given) the Potency was “inactive”.
